Measured values: PubChem BioAssay (NCATS)
Results filed as inconclusive are left out. Entries that show only a call come without a potency. Calls of active or inactive are those of the source. Calls follow the shape of the dose curve; as a rule, active = well fitted cell-killing curve with a large enough effect; inconclusive = small, poorly fitted or top-dose-only effect, or effect the other way; inactive = flat fitted curve, though single readings scatter.

Tested on: HeLa
Test: Primary qHTS to identify gynecologic anti-cancer compounds using libraries of approved drugs and bioactive compounds (AID 1345084); also: nearly all actives have a fitted effect of over 55% in size
Conditions: Gynecologic cancer cell panel viability, ATPlite luminescence, 48 h; series mostly up to 57.5 µM
Text: National Center for Advancing Translational Sciences [NCATS] Assay Overview: Chemotherapeutic drug responses vary from cancer to cancer and from patient to patient. These variations could be caused by a number of factors including patient genomic background, tumor mutations, tumor heterogeneity, and aspects of drug treatment. Chemotherapeutic drug resistance is also a common issue and can lead to ineffective treatment and patient death. Here we have profiled the cell killing effects of thousands of compounds to characterize the responses in three gynecological cancers, identify cancer-selective compounds, and understand the diversity of responses to these compounds from pan-cancer suppressors to single cell line selective compounds. In this assay, we screened a 7,914 compound drug library that included approved drug and bioactive compounds in six ovarian, three cervical, and […] placental cancer cell lines using the ATPlite assay for cell viability. […] The cervical cancer cell lines included HeLa, Ca Ski, and C-33 A. The placental cancer cell lines included JEG-3. HEK 293T cells were used as the control cell line to determine the selectivity index. ATPlite is a luminescence based assay reliant on the conversion of a luciferase substrate to light in the presence of ATP. As a cytotoxic compound will suppress growth and decrease the number of cells, the concentration of ATP will decrease, and less light signal will be detected in the well.
Assay Protocol Summary: 1,000 cells in 4 uL of media were dispensed into white, solid bottom 1536-well plates using a Multidrop Combi (Thermo Scientific). The Assay plates were incubated for 16 hours at 37 C with 5% CO2 in assay plates, followed by the addition of 23 nL of DMSO or drug dissolved in DMSO. Each compound was assayed in five concentrations (0.092, 0.46, 2.3, 11.5, and 57.5 uM), using the automated Wako 1536 Pin Tool workstation and incubated at 37 C with 5% CO2 48 hours. 4 uL of ATPlite, the ATP monitoring reagent, was then added to the each well of the assay plates using the Multidrop Combi reagent dispenser followed by incubation for 15 minutes at room temperature. The resulting luminescence was measured using the ViewLux plate reader.
Potency is read from the fitted curve at half-maximal effect.

Row | Structure (SMILES) | Potency | activity change, negative = cytotoxicity
1 | CN1C[C@H](C(=O)N[C@]2(C)O[C@@]3(O)[C@@H]4CCCN4C(=O)[C@H](Cc4ccccc4)N3C2=O)C[C@@H]2c3cccc4[nH]cc(c34)C[C@H]21 | inactive | 
2 | CCn1cc(C(=O)O)c(=O)c2cc3c(cc21)OCO3 | inactive | 
3 | NC(=O)N1c2ccccc2C=Cc2ccccc21 | inactive | 
4 | Cc1cccc(C)c1NC(=O)C(C)N (stereo not given) | inactive | 
5 | C[N+](C)(C)CCCCCCCCCC[N+](C)(C)C | inactive | 
6 | O=C(O)CN(CCN(CC(=O)O)CC(=O)O)CCN(CC(=O)O)CC(=O)O | inactive | 
7 | CC(C)COCC(CN(Cc1ccccc1)c1ccccc1)N1CCCC1 (stereo not given) | inactive | 
8 | CC(C)NNC(=O)c1ccncc1 | inactive | 
9 | CCN(CC)CCOCCOC(=O)C1(c2ccccc2)CCCC1 | inactive | 
10 | C(=C\c1ccccc1)/CN1CCN(C(c2ccccc2)c2ccccc2)CC1 | inactive | 
11 | CCO/C([O-])=N/c1c[n+](N2CCOCC2)no1 | inactive | 
12 | CN(C)C/C=C(/c1ccc(Br)cc1)c1cccnc1 | inactive | 
13 | COC(=O)[C@H]1[C@H]2C[C@@H]3c4[nH]c5cc(OC)ccc5c4CCN3C[C@H]2C[C@@H](OC(=O)c2cc(OC)c(OC)c(OC)c2)[C@@H]1OC | inactive | 
14 | COc1ccc([C@@H]2Sc3ccccc3N(CCN(C)C)C(=O)[C@@H]2OC(C)=O)cc1 | inactive | 
15 | CN1C(=O)CC[C@H]1c1cccnc1 | inactive | 
16 | CCOC(=O)c1cnc2c(cnn2CC)c1NN=C(C)C | inactive | 
17 | Cc1nc2c([nH]1)c(=O)n(C)c(=O)n2Cc1ccco1 | inactive | 
18 | COc1cc(C(=O)OCCCN2CCCN(CCCOC(=O)c3cc(OC)c(OC)c(OC)c3)CC2)cc(OC)c1OC | inactive | 
19 | O=c1[nH]c(=O)n([C@H]2C[C@H](O)[C@@H](CO)O2)cc1Br | inactive | 
20 | CCCCCN(CCCCC)C(=O)C(CCC(=O)O)NC(=O)c1ccc(Cl)c(Cl)c1 (stereo not given) | inactive | 

Row | Structure (SMILES) | Potency | activity change, negative = cytotoxicity
21 | CC(=O)[C@]1(O)Cc2c(O)c3c(c(O)c2[C@@H](O[C@H]2C[C@H](N)[C@H](O)[C@H](C)O2)C1)C(=O)c1ccccc1C3=O | 7.08 µM (active) | 
22 | CCN1CCc2nc(N)oc2CC1 | inactive | 
23 | CCCN(CCC)C(=O)C(CCC(=O)O)NC(=O)c1ccccc1 (stereo not given) | inactive | 
24 | C[C@]12CC[C@@H]3c4ccc(O)cc4C[C@@H](CCCCCCCCCS(=O)CCCC(F)(F)C(F)(F)F)[C@H]3[C@@H]1CC[C@@H]2O (stereo not given in full) | inactive | 
25 | CC(C)(Oc1ccc(CCNC(=O)c2ccc(Cl)cc2)cc1)C(=O)O | inactive | 
26 | C=CCc1ccccc1OCC(O)CNC(C)C (stereo not given) | inactive | 
27 | CCCN1C[C@H](CSC)C[C@@H]2c3cccc4[nH]cc(c34)C[C@H]21 | inactive | 
28 | Cc1ccc(/C(=C\CN2CCCC2)c2ccccn2)cc1 | inactive | 
29 | CN(C)[C@@H]1C(=O)C(C(N)=O)=C(O)[C@@]2(O)C(=O)C3=C(O)c4c(O)ccc(Cl)c4[C@@H](O)[C@H]3C[C@@H]12 | inactive | 
30 | CN1CCN(C2=Nc3ccccc3Oc3ccc(Cl)cc32)CC1 | inactive | 
31 | NC(Cc1ccc(Cl)cc1)C(=O)O (stereo not given) |  | 14.4% [at 0.462 µM] (inactive)
32 | COc1cc(Cc2cnc(N)nc2N)cc(OC)c1OC | inactive | 
33 | Nc1nc(N)c2nc(-c3ccccc3)c(N)nc2n1 | inactive | 
34 | Cc1nc2sccn2c(=O)c1CCN1CCC(=C(c2ccc(F)cc2)c2ccc(F)cc2)CC1 | inactive | 
35 | c1cnc(N2CCN(Cc3ccc4c(c3)OCO4)CC2)nc1 | inactive | 
36 | Cc1ccc(Cl)c(Nc2ccccc2C(=O)O)c1Cl | inactive | 
37 | CCc1c(C)[nH]c2c1C(=O)C(CN1CCOCC1)CC2 (stereo not given) | inactive | 
38 | CCNC(=O)N1CCN(CCCC(c2ccc(F)cc2)c2ccc(F)cc2)CC1 | inactive | 
39 | CCCNC(C)C(=O)Nc1ccccc1C (stereo not given) | inactive | 
40 | CC[N+](C)(C)c1cccc(O)c1 | inactive | 
